From PubChem BioAssay (NCATS)
“And” between values parts separate entries of the source, which are not always exact repeats. Identical values can stand only once. Results filed as inconclusive are left out. The source made the active and inactive calls. Unless noted, the call rests on the fitted dose curve; in most records, active means well fitted curve in the direction sought with a large enough effect; inconclusive means small, poorly fitted or top-dose-only effect, or another doubt; inactive means no such curve, though single readings can be large; an effect the other way counts as inactive or inconclusive.

What was measured:
[1] = target: Thyroid hormone receptor beta (Homo sapiens) (UniProt P10828); assay: qHTS assay for small molecule agonists of thyroid hormone receptor beta signaling (AID 588545; calls by dose curve)
Thyroid hormone receptor beta (Homo sapiens), sequence (P10828 whole entry, looked up): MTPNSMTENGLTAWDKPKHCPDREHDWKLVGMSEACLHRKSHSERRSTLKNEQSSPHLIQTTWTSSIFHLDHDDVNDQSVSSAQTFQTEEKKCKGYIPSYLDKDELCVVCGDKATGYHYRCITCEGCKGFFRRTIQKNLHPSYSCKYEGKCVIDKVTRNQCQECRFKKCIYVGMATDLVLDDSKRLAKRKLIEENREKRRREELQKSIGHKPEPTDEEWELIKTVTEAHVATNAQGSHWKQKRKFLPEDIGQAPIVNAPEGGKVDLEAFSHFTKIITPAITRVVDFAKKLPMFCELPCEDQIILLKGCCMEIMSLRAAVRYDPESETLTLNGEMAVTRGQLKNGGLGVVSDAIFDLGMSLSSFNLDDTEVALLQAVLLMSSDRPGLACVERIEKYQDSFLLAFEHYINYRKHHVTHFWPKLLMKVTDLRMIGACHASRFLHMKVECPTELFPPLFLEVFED
Summary of the method: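 In this cell-based screen, titrated compounds act on HEK 293 cells held in medium with 2% charcoal/dextran FBS, NEAA and pyruvate for 18 hrs at 37 C. Responses are expressed relative to T3 (10 nM) as 100% and basal DMSO as 0%.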

[2] = qHTS assay for small molecule antagonists of retinoid X receptor alpha signaling (AID 588546; active means well fitted inhibition curve with a large enough effect in the signal ratio, with a control signal flat, not every such curve was filed as active; the % refers to the signal ratio;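 further: cells stimulated with 9-cis-retinoic acid as agonist; on the % scale 0 is the no-effect control and ±100 the full control effect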); details: HEK293T RXRa-UAS-bla, beta-lactamase ratio, antagonist mode; measured here: W530 green channel, cytotoxicity proxy
Summary of the method: (§1)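 Beta-lactamase reporter inhibition, read as CCF4 fluorescence ratio (ex 405, em 460/530 nm) after 2 h at RT. HEK293T UAS-bla cells, 2500/well, were stimulated with 9-cis-RA at 500 or 100 nM final alongside test compound for 18 h at 37 C.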

[3] = target: Retinoic acid receptor RXR-alpha (Homo sapiens) (UniProt P19793); assay: as above; details: HEK293T RXRa-UAS-bla, beta-lactamase ratio, antagonist mode
Summary of the method: as §1

[4] = target: Thyroid hormone receptor beta (Homo sapiens) (UniProt P10828); assay: qHTS assay for small molecule antagonists of thyroid hormone receptor beta signaling (AID 588547; active means well fitted inhibition curve with a large enough effect in the signal ratio, with a control signal flat, not every such curve was filed as active; the % refers to the signal ratio;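 further: cells stimulated with 0.4 nM T3 agonist during compound exposure; series mostly up to about 77 µM; on the % scale 0 is the no-effect control and ±100 the full control effect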); details: TR-UAS-bla HEK293, beta-lactamase ratio, antagonist mode, 18 h
Summary of the method: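 TR-UAS-bla GripTite HEK293 cells in 2% charcoal/dextran FBS medium; compounds 0.59 nM to 92 uM with T3 at 0.4nM final, 18 h at 37 C. Beta-lactamase read by CCF4 fluorescence (460/530 nm); Hill fits gave IC50 and efficacy.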

[5] = target: Voltage-gated inwardly rectifying potassium channel KCNH2 (Homo sapiens) (UniProt Q12809); assay: qHTS Assay for Small Molecule Inhibitors of the Human hERG Channel Activity (AID 588834);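 further: top concentration of the series differs between compounds; on the % scale 0 is the no-effect control and ±100 the full control effect; lower thallium flux fluorescence means stronger hERG block; nearly all actives have a fitted effect of over 50% in size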
Voltage-gated inwardly rectifying potassium channel KCNH2 (Homo sapiens), sequence (Q12809 whole entry, looked up): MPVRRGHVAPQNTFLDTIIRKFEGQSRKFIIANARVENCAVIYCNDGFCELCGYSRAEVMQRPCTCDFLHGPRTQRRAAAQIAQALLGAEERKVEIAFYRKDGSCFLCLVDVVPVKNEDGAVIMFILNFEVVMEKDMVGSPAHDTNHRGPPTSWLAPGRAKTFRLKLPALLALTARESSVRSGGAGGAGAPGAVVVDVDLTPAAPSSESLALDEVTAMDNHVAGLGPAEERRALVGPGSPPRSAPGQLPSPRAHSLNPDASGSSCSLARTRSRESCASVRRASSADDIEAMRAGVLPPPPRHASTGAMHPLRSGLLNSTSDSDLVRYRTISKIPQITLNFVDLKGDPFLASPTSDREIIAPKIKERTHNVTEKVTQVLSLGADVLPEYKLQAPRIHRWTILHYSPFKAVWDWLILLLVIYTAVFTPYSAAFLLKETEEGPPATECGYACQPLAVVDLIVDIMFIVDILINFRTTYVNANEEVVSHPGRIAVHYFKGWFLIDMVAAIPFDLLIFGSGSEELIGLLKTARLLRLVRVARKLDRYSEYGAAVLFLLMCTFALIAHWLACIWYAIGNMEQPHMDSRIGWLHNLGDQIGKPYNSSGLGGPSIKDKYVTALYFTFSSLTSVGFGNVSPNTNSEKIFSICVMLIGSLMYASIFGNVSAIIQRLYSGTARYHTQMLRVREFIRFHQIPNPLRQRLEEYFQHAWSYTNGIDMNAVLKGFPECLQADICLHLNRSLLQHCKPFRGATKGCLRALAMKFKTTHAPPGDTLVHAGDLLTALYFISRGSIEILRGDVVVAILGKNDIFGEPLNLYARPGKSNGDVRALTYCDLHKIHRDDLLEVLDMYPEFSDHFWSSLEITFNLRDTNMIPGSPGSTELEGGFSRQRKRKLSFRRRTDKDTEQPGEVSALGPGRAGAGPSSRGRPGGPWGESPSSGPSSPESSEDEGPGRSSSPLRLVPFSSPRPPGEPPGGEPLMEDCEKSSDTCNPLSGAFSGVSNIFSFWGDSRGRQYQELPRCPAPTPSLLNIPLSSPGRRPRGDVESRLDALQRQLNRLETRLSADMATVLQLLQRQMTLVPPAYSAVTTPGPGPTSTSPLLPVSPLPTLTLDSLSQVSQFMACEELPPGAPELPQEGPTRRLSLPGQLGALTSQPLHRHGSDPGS
Summary of the method: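 Step 1: BacMam hERG transduction of U2OS, 4 hrs RT. Step 2: overnight 37 °C, plate 2000 cells/well, 4 hr. Step 3: FluxOR load, compound 10 min, stimulate, read fluorescence.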

[6] = qHTS assay for small molecule disruptors of the mitochondrial membrane potential - 1 hr assay (AID 651754; calls by dose curve; further: on the % scale 0 is the no-effect control and ±100 the full control effect; nearly all actives have a fitted effect of over 35% in size)
Summary of the method: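 In this qHTS format, a 1 hr compound treatment of HepG2 cells precedes Mito-MPS staining, and membrane potential is judged from aggregate (red) against monomer (green) fluorescence intensity.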

[7] = qHTS assay for small molecule disruptors of the mitochondrial membrane potential - 5 hr assay (AID 651755; calls by dose curve; further: on the % scale 0 is the no-effect control and ±100 the full control effect; nearly all actives have a fitted effect of over 40% in size)
Summary of the method: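 Read-out: ratiometric Mito-MPS fluorescence, green monomer (ex 490/em 535) vs red mitochondrial aggregate (ex 540/em 590). HepG2 cells treated 5 hr at 37C before 30 min dye loading.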

[8] = target: Tumor necrosis factor (Homo sapiens) (UniProt P01375); assay: qHTS assay to identify small molecules that stimulate Tumor Necrosis Factor-alpha (TNF-alpha) secretion (AID 651757; active means well fitted curve in the direction sought with a large enough effect in the signal ratio; the % refers to the signal ratio; further: 0% is about no effect)
Summary of the method: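 Using 3000 THP-1 cells per well, compounds and controls were applied for 17 hrs at 37 C. Detection followed with two labeled anti-TNF-alpha antibodies (cryptate donor, XL665 acceptor) for 3 hr at room temperature, measured by TR-FRET.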

[9] = qHTS assay for environmental chemicals that activate the Aryl hydrocarbon Receptor (AhR) signaling pathway (AID 651777); details: 1A2-DRE human hepatoma cells, luciferase, 24 h; activation: stronger effect = higher value; further: % of control where 0% means no effect; nearly all actives have a fitted effect of over 15% in size
Summary of the method: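 AhR activation is scored as a rise in luciferase from a stable DRE–CYP1A2 promoter construct in human hepatoma cells. Treatment lasts 24 hr at 37 C; detection uses One-Glo after 30 min at room temperature.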

[10] = target: Peroxisome proliferator-activated receptor alpha (Homo sapiens) (UniProt Q07869); assay: qHTS assay for small molecule agonists of the peroxisome proliferator-activated receptor alpha (PPARalpha) signaling pathway (AID 651778); details: PathHunter PPARalpha complementation, chemiluminescence, 6 h; stronger effect = higher value; further: % of control where 0% means no effect
Peroxisome proliferator-activated receptor alpha (Homo sapiens), sequence (Q07869 whole entry, looked up, the tested form may be a part): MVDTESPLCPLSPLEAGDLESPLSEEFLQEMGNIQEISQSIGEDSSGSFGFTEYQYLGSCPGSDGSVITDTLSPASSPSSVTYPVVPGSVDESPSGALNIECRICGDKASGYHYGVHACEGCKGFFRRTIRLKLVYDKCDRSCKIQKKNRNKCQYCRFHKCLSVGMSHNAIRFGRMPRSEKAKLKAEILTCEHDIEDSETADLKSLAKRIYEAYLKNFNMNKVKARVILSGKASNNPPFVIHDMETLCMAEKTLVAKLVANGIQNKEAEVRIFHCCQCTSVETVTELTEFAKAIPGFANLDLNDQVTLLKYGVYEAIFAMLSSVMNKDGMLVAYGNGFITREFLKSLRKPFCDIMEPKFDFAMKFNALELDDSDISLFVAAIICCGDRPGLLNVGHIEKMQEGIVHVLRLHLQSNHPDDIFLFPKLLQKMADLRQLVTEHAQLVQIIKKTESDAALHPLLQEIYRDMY
Summary of the method: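 Enzyme-fragment complementation assay in which ligand-bound PPARalpha translocates and forms an active enzyme that generates chemiluminescence. Cells were plated overnight, exposed to compound for 6 hr at 37 C, and then given detection reagent for 60 min at room temperature.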

[11] = target: Nuclear receptor ROR-gamma (Homo sapiens) (UniProt P51449); assay: qHTS assay for small molecule antagonists of the retinoid-related orphan receptor gamma (ROR-gamma) signaling pathway (AID 651802);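 further: CHO cells with doxycycline-induced ROR-gamma expression; luciferase reporter luminescence driven by ROR response element; series mostly up to about 92 µM; on the % scale 0 is the no-effect control and ±100 the full control effect; nearly all actives have a fitted effect of over 60% in size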
Nuclear receptor ROR-gamma (Homo sapiens), sequence (P51449 whole entry, looked up): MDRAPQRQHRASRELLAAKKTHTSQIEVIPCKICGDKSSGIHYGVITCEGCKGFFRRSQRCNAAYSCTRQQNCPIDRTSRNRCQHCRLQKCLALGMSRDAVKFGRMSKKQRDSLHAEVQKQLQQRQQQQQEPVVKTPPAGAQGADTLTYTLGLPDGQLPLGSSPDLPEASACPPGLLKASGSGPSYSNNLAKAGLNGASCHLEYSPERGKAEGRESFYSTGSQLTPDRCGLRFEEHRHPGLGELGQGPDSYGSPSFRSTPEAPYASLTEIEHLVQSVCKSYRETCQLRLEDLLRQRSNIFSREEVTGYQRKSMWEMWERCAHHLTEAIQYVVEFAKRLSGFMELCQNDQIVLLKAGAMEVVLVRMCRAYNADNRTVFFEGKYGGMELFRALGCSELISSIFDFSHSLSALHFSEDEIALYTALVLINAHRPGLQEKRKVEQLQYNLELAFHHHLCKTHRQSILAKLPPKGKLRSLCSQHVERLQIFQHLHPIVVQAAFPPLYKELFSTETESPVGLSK
Summary of the method: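 Doxycycline-induced reporter activity in engineered CHO cells (TET-inducible ROR, RORE-LUC) was measured by luminescence after 16hr compound exposure at 37C.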

[12] = qHTS assay for small molecule agonists of the antioxidant response element (ARE) signaling pathway measured by Nrf2-dependant transcriptional activity (AID 720636; active means well fitted curve in the direction sought with a large enough effect in the repeat runs; an effect the other way counts as inactive or inconclusive;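 further: HepG2 cells with an ARE-driven luciferase reporter; % of control where 0% means no effect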)
Summary of the method: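 First, ARE-luc HepG2 cells attached for 6 hr at 37 C in 1% dialyzed FBS medium. Next, compound or DMSO was added and incubated 16 hr. Finally, ONE-Glo reagent was added and luminescence measured after 30 min.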

[13] = qHTS assay for small molecule antagonists of the retinoid-related orphan receptor gamma (ROR-gamma) signaling pathway - cell viability counter screen (AID 720652; active means well fitted curve in the direction sought with a large enough effect in the repeat runs; an effect the other way counts as inactive or inconclusive;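 further: CHO reporter cells with doxycycline-induced ROR-gamma expression; series mostly up to about 92 µM; compound exposure lasted 16 hr before ATP read; on the % scale 0 is the no-effect control and ±100 the full control effect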)
Summary of the method: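 ATP-based viability readout in the ROR-gamma reporter CHO cells after 16 hr compound exposure under doxycycline induction.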

[14] = qHTS assay for small molecule agonists of the antioxidant response element (ARE) signaling pathway measured by Nrf2-dependant transcriptional activity - cell viability counter screen (AID 720653; active means well fitted curve in the direction sought with a large enough effect in the repeat runs; an effect the other way counts as inactive or inconclusive; further: on the % scale 0 is the no-effect control and ±100 the full control effect); details: ARE-bla HepG2 viability, CellTiter-Glo ATP luminescence, 16 h; stronger effect = lower value
Summary of the method: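 ARE-bla HepG2 cells treated with compounds for 16 h at 37C; this counter screen measures viability as intracellular ATP by CellTiter-Glo luminescence after 30 min at room temperature.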

[15] = qHTS assay for cell viability of HEK293 cells (AID 743288); details: ATP luminescence (CellTiter-Glo), 18 h; max response: stronger effect = lower value; further: on the % scale 0 is the no-effect control and ±100 the full control effect; nearly all actives have a fitted effect of over 50% in size
Summary of the method: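 Viable-cell counts were inferred from luciferase-based ATP content in HEK293 cells seeded at 2,000/well, pre-incubated ≥5 h, then dosed with DMSO-solubilised compounds for 18 h at 37 C.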

[16] = qHTS assay for cell viability of the p53RE-bla HCT-116 cell line (AID 743292); further: potency means the concentration at half of the fitted maximal effect; nearly all actives have a fitted effect of over 55% in size
Summary of the method: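 Quantitative high-throughput format: compounds in DMSO were pinned onto p53RE-bla HCT-116 cells (4,000/well) and incubated 16 h at 37 C. Total intracellular ATP, read by CellTiter-Glo luminescence, reflects viable cell number.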

[17] = target: Rap guanine nucleotide exchange factor 3 (Homo sapiens) (UniProt O95398); assay: Confirmatory qHTS for agonist of cAMP-regulated guanine nucleotide exchange factor 3 (EPAC1) (AID 1645881);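 further: EPAC1 catalysed release of BODIPY-GDP from Rap1B seen as fluorescence loss; 100% = effect of cAMP agonist control; nearly all actives have a fitted effect of over 75% in size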
Rap guanine nucleotide exchange factor 3 (Homo sapiens), sequence (O95398 whole entry, looked up): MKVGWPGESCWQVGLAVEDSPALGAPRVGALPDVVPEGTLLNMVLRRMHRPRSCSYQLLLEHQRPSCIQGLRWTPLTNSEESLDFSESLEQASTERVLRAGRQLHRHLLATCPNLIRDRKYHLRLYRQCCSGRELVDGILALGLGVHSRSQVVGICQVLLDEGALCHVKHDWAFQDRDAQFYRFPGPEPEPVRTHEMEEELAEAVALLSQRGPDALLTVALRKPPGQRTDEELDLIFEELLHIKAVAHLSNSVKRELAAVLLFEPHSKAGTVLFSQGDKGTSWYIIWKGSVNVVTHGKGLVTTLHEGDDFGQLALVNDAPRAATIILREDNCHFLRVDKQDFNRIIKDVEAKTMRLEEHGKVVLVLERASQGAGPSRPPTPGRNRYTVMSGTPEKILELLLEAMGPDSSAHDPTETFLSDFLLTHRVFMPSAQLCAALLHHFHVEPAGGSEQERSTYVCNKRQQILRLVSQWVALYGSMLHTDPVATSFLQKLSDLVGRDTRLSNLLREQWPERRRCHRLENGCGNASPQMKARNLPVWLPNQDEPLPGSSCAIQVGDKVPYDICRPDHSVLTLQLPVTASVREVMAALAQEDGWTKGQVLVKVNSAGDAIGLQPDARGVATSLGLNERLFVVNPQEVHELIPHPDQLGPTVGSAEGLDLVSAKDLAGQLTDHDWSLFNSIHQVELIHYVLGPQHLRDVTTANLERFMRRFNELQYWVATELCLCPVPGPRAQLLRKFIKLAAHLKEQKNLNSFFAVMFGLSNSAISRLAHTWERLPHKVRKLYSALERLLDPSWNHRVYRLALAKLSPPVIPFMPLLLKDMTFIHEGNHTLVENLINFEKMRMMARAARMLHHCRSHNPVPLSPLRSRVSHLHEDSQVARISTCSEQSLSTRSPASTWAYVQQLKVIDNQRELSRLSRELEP

[18] = target: Rap guanine nucleotide exchange factor 4 (Homo sapiens) (UniProt Q8WZA2); assay: Confirmatory qHTS for agonist of cAMP-regulated guanine nucleotide exchange factor 4 (EPAC2) (AID 1645884);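 further: nucleotide exchange releases bodipy-GDP from Rap1 and this lowers its fluorescence; on the % scale 0 is the no-effect control and ±100 the full control effect; nearly all actives have a fitted effect of over 65% in size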
Rap guanine nucleotide exchange factor 4 (Homo sapiens), sequence (Q8WZA2 whole entry, looked up): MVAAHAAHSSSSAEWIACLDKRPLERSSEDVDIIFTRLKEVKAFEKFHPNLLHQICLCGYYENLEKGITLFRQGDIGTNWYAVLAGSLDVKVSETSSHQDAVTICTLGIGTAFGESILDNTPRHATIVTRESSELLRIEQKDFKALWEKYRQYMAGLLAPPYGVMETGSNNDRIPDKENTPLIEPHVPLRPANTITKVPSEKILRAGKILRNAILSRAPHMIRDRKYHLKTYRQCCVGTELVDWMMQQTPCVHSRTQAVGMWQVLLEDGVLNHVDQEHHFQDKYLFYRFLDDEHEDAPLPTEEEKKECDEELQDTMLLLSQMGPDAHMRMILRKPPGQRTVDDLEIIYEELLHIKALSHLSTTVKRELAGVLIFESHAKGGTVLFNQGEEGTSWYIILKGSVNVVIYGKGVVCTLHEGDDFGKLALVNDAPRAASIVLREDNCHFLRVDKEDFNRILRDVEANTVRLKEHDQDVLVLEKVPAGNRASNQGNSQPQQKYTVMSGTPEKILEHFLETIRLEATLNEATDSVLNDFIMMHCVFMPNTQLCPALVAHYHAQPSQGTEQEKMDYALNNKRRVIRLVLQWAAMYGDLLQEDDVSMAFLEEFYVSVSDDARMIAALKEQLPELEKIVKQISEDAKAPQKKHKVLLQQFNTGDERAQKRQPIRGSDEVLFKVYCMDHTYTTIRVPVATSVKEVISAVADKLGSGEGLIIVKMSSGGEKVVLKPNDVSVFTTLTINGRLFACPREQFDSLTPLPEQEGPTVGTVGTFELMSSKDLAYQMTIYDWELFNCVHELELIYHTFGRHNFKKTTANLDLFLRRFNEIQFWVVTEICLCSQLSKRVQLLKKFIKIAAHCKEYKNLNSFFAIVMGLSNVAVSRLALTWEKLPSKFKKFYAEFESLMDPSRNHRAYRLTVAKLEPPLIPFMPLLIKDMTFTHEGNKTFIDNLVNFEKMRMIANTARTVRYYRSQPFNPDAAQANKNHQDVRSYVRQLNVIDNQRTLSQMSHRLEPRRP

[19] = target: Rap guanine nucleotide exchange factor 4 (Homo sapiens) (UniProt Q8WZA2); assay: Confirmatory qHTS for antagonist of cAMP-regulated guanine nucleotide exchange factor 4 (EPAC2) (AID 1645885); further: potency means the concentration at half of the fitted maximal effect; nearly all actives have a fitted effect of over 25% in size
[20] = target: Rap guanine nucleotide exchange factor 3 (Homo sapiens) (UniProt O95398); assay: Counterscreen qHTS for antagonist of cAMP-regulated guanine nucleotide exchange factor 3 (EPAC1) (AID 1645888);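 further: fluorescence loss as bound BODIPY-GDP is released from Rap1B; % of control where 0% means no effect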
Summary of the method: (§2)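 Rap1B–BODIPY-GDP (250 nM) with 50 uM GDP; compounds pin-transferred to 9.74 nM–152 uM final (activator) or from 7.32 nM upwards (inhibitor). Fluorescence Ex/Em 480/540 nm read at 5 and 30 min, then after adding cAMP or buffer, at room temperature.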

[21] = target: Rap guanine nucleotide exchange factor 3 (Homo sapiens) (UniProt O95398); assay: Counterscreen qHTS for agonist of cAMP-regulated guanine nucleotide exchange factor 3 (EPAC1) (AID 1645889); further: % of control where 0% means no effect; nearly all actives have a fitted effect of over 40% in size
Summary of the method: as §2

[22] = target: Nuclear receptor subfamily 1 group I member 2 (Rattus norvegicus) (UniProt Q9R1A7); assay: qHTS assay for small molecule activators of the rat pregnane X receptor (rPXR) signaling pathway (AID 651751; call rule not given here; further: 0% is about no effect); details: rPXR reporter cells, luciferase (One-Glo), 24 h
Nuclear receptor subfamily 1 group I member 2 (Rattus norvegicus), sequence (Q9R1A7 whole entry, looked up): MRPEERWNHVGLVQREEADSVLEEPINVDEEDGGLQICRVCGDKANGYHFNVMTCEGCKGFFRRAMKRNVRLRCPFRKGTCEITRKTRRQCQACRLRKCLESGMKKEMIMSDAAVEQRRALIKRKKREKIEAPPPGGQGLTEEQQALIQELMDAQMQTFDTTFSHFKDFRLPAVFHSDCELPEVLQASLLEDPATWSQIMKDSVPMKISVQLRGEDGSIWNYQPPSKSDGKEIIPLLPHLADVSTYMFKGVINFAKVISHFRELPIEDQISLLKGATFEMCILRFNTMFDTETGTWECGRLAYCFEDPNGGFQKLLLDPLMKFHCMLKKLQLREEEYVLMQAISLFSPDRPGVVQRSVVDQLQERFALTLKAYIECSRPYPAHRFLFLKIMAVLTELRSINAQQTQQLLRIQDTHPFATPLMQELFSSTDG

[23] = qHTS assay for small molecule activators of the human pregnane X receptor (PXR) signaling pathway (AID 720659; call rule not given here; further: 0% is about no effect)

Clc1cc(Cl)c(-c2cc(Cl)c(Cl)cc2Cl)cc1Cl
active: Potency [16] 44.7 µM | Potency [19] 4.78 µM
inactive: outcome [1] | max response [3] 12.5% | activity change % (negative = inhibition) [4] -3% and 18.9% | Potency [5] | Potency [6] | Potency [7] | outcome [8] | activation [9] -0.0322% and 0.521% | max response [10] -1.16% and 9.79% | Potency [11] | outcome [12] | Potency [13] | max response [14] -2.79% and -2.97% | max response [15] -28.5% and -15.8% | Potency [17] | Potency [18] | outcome [20] | Potency [21] | max response [22] 2.83% and 5.76% | outcome [23]
9.9%: max response [2]
